# According to PubChem BioAssay (NCATS):
# Several values for one entry are separate records, joined by “and”; a condition that tells them apart may be missing. Equal entries are not always repeated. Records with an inconclusive call do not appear. Activity calls are given as the source filed them. Unless noted, calls follow the shape of the dose curve; as a rule, active = well fitted curve in the direction sought with a large enough effect; inconclusive = small, poorly fitted or top-dose-only effect, or another doubt; inactive = no such curve, though single readings can be large; an effect the other way counts as inactive or inconclusive.
# Key:
# [1] = qHTS Assay for Lipid Storage Modulators (AID 1519; calls by dose curve; also: potency is read from the fitted curve at half-maximal effect; as to activity change, negative = inhibition: % is scaled to controls: 0 for no effect and ±100 for the full control effect); details: Drosophila S3 cells, BODIPY lipid droplet/cell ratio, laser cytometry, cells loaded with oleic acid
# Method in brief: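 Cells seeded at 5,000 per well were treated with compounds over a concentration series and loaded with oleic acid (400 uM, as added). Lipid droplet fluorescence (488 nm excitation, 500-530 nm channel) was read by laser-scanning cytometry and normalized to 20 uM Triacsin C.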
# [2] = biological target: Endonuclease 4 (Escherichia coli (strain K12)) (UniProt P0A6C1); assay: Counterscreen for APE1 Inhibitors: qHTS Validation Assay for Inhibitors of Endonuclease IV (AID 1708); also: % is scaled to controls: 0 for no effect and ±100 for the full control effect; details: E. coli endonuclease IV, DNA cleavage fluorescence; series mostly up to 57.1 µM
# Method in brief: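 qHTS concentration-response format; LOPAC1280 tested under APE1-screen conditions. 2 nM enzyme, 15 min compound preincubation at RT, then 50 nM TAMRA/BHQ-2 abasic substrate; kinetic fluorescence read, three reads at 60 s intervals.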
# [3] = qHTS for differential inhibitors of proliferation of Plasmodium falciparum line 7G8 (AID 1815); details: Plasmodium falciparum 7G8 proliferation inhibition; series mostly up to 28.7 µM;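 also: parasite growth measured after three days of incubation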; also: potency is read from the fitted curve at half-maximal effect;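 as to activity change, negative = inhibition: plate controls were vehicle wells for no effect and reference inhibitor wells for full effect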
# [4] = qHTS for differential inhibitors of proliferation of Plasmodium falciparum line GB4 (AID 1816); details: Potency: Plasmodium falciparum GB4 proliferation inhibition; series mostly up to 28.7 µM;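 also: parasite growth measured after 72 h incubation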; also: potency is read from the fitted curve at half-maximal effect;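 as to activity change, negative = inhibition: 0% = vehicle DMSO and -100% = reference inhibitor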
# [5] = qHTS for differential inhibitors of proliferation of Plasmodium falciparum line W2 (AID 1883); details: Potency: Plasmodium falciparum W2 proliferation inhibition; series mostly up to 28.7 µM;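 also: parasites grown with compound for 72 h before lysis and staining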; also: potency is read from the fitted curve at half-maximal effect;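 as to activity change, negative = inhibition: 0% = vehicle wells and -100% = control inhibitor wells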
# [6] = biological target: DNA repair nuclease/redox regulator APEX1 (Homo sapiens) (UniProt P27695); assay: qHTS Validation Assay for Inhibitors of the Human Apurinic/apyrimidinic Endonuclease 1 (APE1) (AID 1705;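 also: TAMRA fluorescence gain over two minutes as APE1 cuts a quenched THF abasic duplex; % is scaled to controls: 0 for no effect and ±100 for the full control effect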); details: purified APE1 endonuclease activity, fluorescence, titration; series mostly up to 57.1 µM
# Sequence of DNA repair nuclease/redox regulator APEX1 (Homo sapiens) (P27695 whole entry, looked up): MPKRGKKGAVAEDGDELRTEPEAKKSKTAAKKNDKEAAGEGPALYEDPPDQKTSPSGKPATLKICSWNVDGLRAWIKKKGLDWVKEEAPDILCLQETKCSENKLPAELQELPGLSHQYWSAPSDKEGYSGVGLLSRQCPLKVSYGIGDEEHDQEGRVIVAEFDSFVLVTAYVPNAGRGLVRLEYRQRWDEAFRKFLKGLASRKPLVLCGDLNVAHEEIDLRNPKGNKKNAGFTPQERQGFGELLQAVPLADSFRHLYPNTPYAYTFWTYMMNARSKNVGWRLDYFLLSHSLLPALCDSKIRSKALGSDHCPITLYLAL
# Method in brief: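 Human APE1 was preincubated with compound for 15 min at room temperature, then 50 nM (final) THF-abasic double-stranded DNA substrate bearing 5'-TAMRA and 3'-BHQ-2 was added. Incision-driven fluorescence rise (ex 525/em 598 nm) was read kinetically.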
# [7] = Counterscreen for APE1 Inhibitors: Fluorescent Dye Displacement Validation Assay (AID 1707); details: fluorescent dye displacement from DNA; series mostly up to 57.1 µM;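 also: plate controls were ThO with dsDNA and no compound for no effect and ThO without dsDNA for full effect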
# Method in brief: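 ThO 250 nM + dsDNA 50 nM (THF abasic site, 5'-TAMRA), Tris-HCl pH7.5/50mM NaCl/2 mM MgCl2/0.01% Tween-20; compounds pin-transferred; ex 480/em 540 nm endpoint. Neutral = no compound; no-DNA ThO wells = negative control.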
# [8] = qHTS for differential inhibitors of proliferation of Plasmodium falciparum line 3D7 (AID 1876); also: potency is read from the fitted curve at half-maximal effect; details: P. falciparum 3D7 proliferation inhibition; series mostly up to 28.7 µM
# [9] = qHTS for differential inhibitors of proliferation of Plasmodium falciparum line D10 (AID 1877); details: series mostly up to 28.7 µM;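 also: parasites grown with compound for 72 h before DNA staining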; also: potency is read from the fitted curve at half-maximal effect;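 as to activity change, negative = inhibition: plate controls were vehicle wells for no effect and reference inhibitor wells for full effect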
# [10] = qHTS for differential inhibitors of proliferation of Plasmodium falciparum line Dd2 (AID 1882); details: Potency: Plasmodium falciparum Dd2 proliferation inhibition; series mostly up to 28.7 µM; also: nearly all actives have a fitted effect of over 65% in size; also: potency is read from the fitted curve at half-maximal effect;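 as to activity change, negative = inhibition: plate controls were DMSO vehicle for no effect and 0.29 µM artemisinin for full effect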
# Method in brief: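 Dd2-infected erythrocytes (0.3% parasitemia, 2.5% hematocrit final) incubated with compound 72 h at 37 C, 5% CO2; lysed with saponin/Triton buffer containing SYBR Green I, incubated overnight in the dark, then read by fluorescence (485/535 nm). Normalized to 0.29 uM artemisinin and DMSO.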
# [11] = measured here: cell count channel max response
# [12] = measured here: lipid channel max response
smiles,measurement,setting,value
Cc1ccc(N=CN(C)C=Nc2ccc(C)cc2C)c(C)c1,"activity change, negative = inhibition",[1]; at 57.5 µM (top of the series),14.3% (inactive)
same,max response,[1]; [11],10.9%
same,max response,[1]; [12],26.2%
CC(C)[N+](C)(CCC(C(N)=O)(c1ccccc1)c1ccccc1)C(C)C,"activity change, negative = inhibition",[1]; at 25.7 µM (top of the series),-0.769% (inactive)
same,"activity change, negative = inhibition",[1]; at 57.5 µM (top of the series),9.64% (inactive)
same,max response,[1]; [11],-8.79% and 5.39%
same,max response,[1]; [12],-9.77% and 16.5%
CCCC(C)C1(CC)C(=O)N=C(S)NC1=O (stereo not drawn),"activity change, negative = inhibition",[1]; at 57.5 µM (top of the series),4.86% (inactive)
same,max response,[1]; [11],-3.79%
same,max response,[1]; [12],1.05%
Cc1cc(C(C)(C)C)cc(C)c1CC1=NCCN1,"activity change, negative = inhibition",[1]; at 25.7 µM (top of the series),0.58% (inactive)
same,"activity change, negative = inhibition",[1]; at 57.5 µM (top of the series),0.173% (inactive)
same,max response,[1]; [11],-1.09% and 8.12%
same,max response,[1]; [12],3.95% and 14.5%
same,outcome,[2],inactive
same,Potency,[3],7.94 µM (active)
same,Potency,[4],8.91 µM (active)
same,Potency,[5],5.62 µM (active)
COc1ccc(C(=O)N2CCCC2=O)cc1,"activity change, negative = inhibition",[1]; at 57.5 µM (top of the series),-0.445% (inactive)
same,max response,[1]; [11],21.4%
same,max response,[1]; [12],19.3%
same,outcome,[6],inactive
same,outcome,[7],inactive
same,outcome,[2],inactive
same,Potency,[3],inactive
same,Potency,[4],inactive
same,Potency,[8],inactive
same,Potency,[9],inactive
same,Potency,[10],inactive
same,Potency,[5],inactive
CCCCCCCCCCCCCCCC[n+]1ccccc1,Potency,[1],10 µM (active)
same,max response,[1]; [11],-21.8%
same,max response,[1]; [12],-114%
CCC(=O)O[C@H]1CC[C@H]2[C@@H]3CCC4=CC(=O)CC[C@]4(C)[C@H]3CC[C@]12C,"activity change, negative = inhibition",[1]; at 25.7 µM (top of the series),0.757% (inactive)
same,max response,[1]; [11],2.96%
same,max response,[1]; [12],3.14%
COc1ccc(CN2CCNCC2)c(OC)c1OC,"activity change, negative = inhibition",[1]; at 25.7 µM (top of the series),-1.99% (inactive)
same,max response,[1]; [11],-6.25%
same,max response,[1]; [12],-8.59%
OC(c1ccccc1)(c1ccccc1)C1CCNCC1,"activity change, negative = inhibition",[1]; at 25.7 µM (top of the series),-3.2% (inactive)
same,max response,[1]; [11],-4.3%
same,max response,[1]; [12],-6.81%
CC[C@H]1CN2CCc3cc(OC)c(OC)cc3[C@@H]2C[C@@H]1C[C@H]1NCCc2cc(OC)c(OC)cc21,outcome,[6],inactive
same,Potency,[4],0.0891 µM (active)
same,Potency,[8],0.0794 µM (active)
same,Potency,[9],0.141 µM (active)
same,Potency,[10],0.112 µM (active)
Clc1ccc(CSC(Cn2ccnc2)c2ccc(Cl)cc2Cl)cc1 (stereo not drawn),"activity change, negative = inhibition",[1]; at 57.5 µM (top of the series),11.1% (inactive)
same,max response,[1]; [11],-1.1%
same,max response,[1]; [12],12.4%
CN1[C@@H]2CC[C@H]1CC(OC(=O)c1cc(Cl)cc(Cl)c1)C2 (stereo partly drawn),"activity change, negative = inhibition",[1]; at 57.5 µM (top of the series),4.19% (inactive)
same,max response,[1]; [11],20.8%
same,max response,[1]; [12],27.7%
CC(N)C(=O)OC(C)(C)Cc1ccc(Cl)cc1 (stereo not drawn),"activity change, negative = inhibition",[1]; at 57.5 µM (top of the series),9.94% (inactive)
same,max response,[1]; [11],6.48%
same,max response,[1]; [12],18.3%
same,outcome,[6],inactive
same,outcome,[7],inactive
same,Potency,[3],5.62 µM (active)
same,Potency,[4],1 µM (active)
same,Potency,[9],inactive
same,Potency,[10],5.62 µM (active)
same,Potency,[5],1.41 µM (active)
O=C(CCCN1CCC(n2c(=O)[nH]c3ccccc32)CC1)c1ccc(F)cc1,"activity change, negative = inhibition",[1]; at 25.7 µM (top of the series),0.264% (inactive)
same,max response,[1]; [11],-5.85%
same,max response,[1]; [12],-3.11%
CN(C)C(=O)Oc1cccc([N+](C)(C)C)c1,"activity change, negative = inhibition",[1]; at 25.7 µM (top of the series),-1.76% (inactive)
same,"activity change, negative = inhibition",[1]; at 57.5 µM (top of the series),8.87% (inactive)
same,max response,[1]; [11],2.56% and -8.73%
same,max response,[1]; [12],2.57% and 1.95%
c1ccc2nc(N3CCNCC3)ccc2c1,"activity change, negative = inhibition",[1]; at 25.7 µM (top of the series),-1.91% (inactive)
same,"activity change, negative = inhibition",[1]; at 57.5 µM (top of the series),4.37% (inactive) and 6.17% (inactive)
same,max response,[1]; [11],-6.47% and 8.94% and 1.83%
same,max response,[1]; [12],-9.05% and 14.3% and 11.9%
same,outcome,[6],inactive
same,outcome,[7],inactive
same,Potency,[3],7.94 µM (active)
same,Potency,[4],11.2 µM (active)
same,Potency,[9],inactive
same,Potency,[5],7.08 µM (active)
C[N+](C)(C)CCCCCCCCCC[N+](C)(C)C,Potency,[3],5.01 µM (active)
same,Potency,[4],3.98 µM (active)
same,Potency,[8],0.355 µM (active)
same,Potency,[9],1.26 µM (active)
same,Potency,[10],10 µM (active)
same,Potency,[5],0.562 µM (active)
NC(N)=N/N=C/c1c(Cl)cccc1Cl,Potency,[3],11.2 µM (active)
same,Potency,[4],11.2 µM (active)
same,Potency,[8],6.31 µM (active)
same,Potency,[9],11.2 µM (active)
same,Potency,[5],3.98 µM (active)
